Most compounds without a hit are left out; they make up all but 19% or so of the library.
DT40 TDP1 no CPT: qHTS for Inhibitors of human tyrosyl-DNA phosphodiesterase 1 (TDP1): qHTS in cells in absence of CPT | DT40 Tdp1-/- hTDP1 cells, no CPT, ATP luminescence, 48 h | Potency, µM (titrated, usually from 46.2 µM), for inactives: at the highest dose activity change, negative = growth inhibition, actives largely listed as inhibitors | 420,000 compounds, 15% hits; also: potency is read from the fitted curve at half-maximal effect; nearly all actives have a fitted effect of over 55% in size
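Camptothecin absent (DMSO only). Human TDP1-complemented DT40 knockout cells, 400 cells/well, 37 °C for minimum 48 hr; ATP measured via CellTiter-Glo, 30 min dark incubation, luminescence.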
HT1080 IDH1KD tx: qHTS for induction of synthetic lethality in tumor cells producing 2HG: qHTS for the HT-1080-IDH1KD cell line | 360,000 compounds, 2% hits | HT-1080 IDH1 knockdown viability, ATP luminescence, 48 h | Potency, µM (titrated, usually from 46.1 µM), without a hit: top-dose activity, negative = toxicity, hits mostly cytotoxic;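 also: potency is read from the fitted curve at half-maximal effect; 0% = DMSO wells and -100% = cell-free medium wells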
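Cytotoxicity counter-line: IDH1KD HT-1080, 48 h, CellTiter-Glo. Curves classed by r2, magnitude and activity.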
HT1080-NT tox: qHTS for induction of synthetic lethality in tumor cells producing 2HG: qHTS for the HT-1080-NT fibrosarcoma cell line. HT-1080-NT fibrosarcoma viability, CellTiter-Glo ATP luminescence, 48 h. Potency, µM (titrated, usually from 46.1 µM), for inactives: at the top dose activity, negative = less viability, most hits filed as cytotoxic. 360,000 compounds, 1.6% hits;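 also: NT is the 2HG producing partner of a matched IDH1 knockdown line; potency is read from the fitted curve at half-maximal effect; 0% = DMSO-treated cells and -100% = media-only wells without cells; nearly all actives have a fitted effect of over 55% in size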
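750 cells/well, RPMI + 5% FBS; 2 h settle, compound pin-transfer, 48 h at 37 degrees C. CellTiter-Glo 10 min RT, luminescence. Normalized to DMSO and media-only wells.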
TDP1 cell CPT: qHTS for Inhibitors of human tyrosyl-DNA phosphodiesterase 1 (TDP1): qHTS in cells in presence of CPT; chicken DT40 Tdp1-/-;hTDP1 cells + 20 nM CPT, ATP luminescence, 48 h; Potency, µM (top dose mostly 46.2 µM), inactives show at the top dose activity change, negative = growth inhibition, hits mostly inhibitors; 420,000 compounds, 12% hits; AID 686979, 2013; also: potency is read from the fitted curve at half-maximal effect; nearly all actives have a fitted effect of over 55% in size
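Chicken DT40 Tdp1-/- cells stably complemented with human TDP1 were seeded at 400 cells/well in medium containing 20 nM camptothecin, exposed to pin-transferred compounds, and grown at 37 °C for at least 48 hr. Viability was read as ATP luminescence.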
IL1B secr inh: qHTS for Inhibitors of Inflammasome Signaling: IL-1-beta AlphaLISA Primary Screen | activity change, % at 57.5 µM | 360,000 compounds, 4.7% hits | AID 743279, 2014 | THP-1 LPS/ATP IL-1B secretion, AlphaLISA, 16 h; hits give low values; in the data active = activity change below about -50%; inconclusive = mostly about -30% to -49%
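Secreted IL-1B measured by AlphaLISA bead assay after 16 h compound exposure of THP-1 cells; compounds (final up to 57.5 uM) added 1 h before LPS (250 ng/mL) and ATP (1.25 mM) stimulation; lower signal means less secretion.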
* marks the source's active call; other numbers are inactive results; i = inactive; u = inconclusive; x = no result shown. Unless noted, calls follow the shape of the dose curve; as a rule, active = well fitted curve in the direction sought with a large enough effect; inconclusive = small, poorly fitted or top-dose-only effect, or another doubt; inactive = no such curve, though single readings can be large; an effect the other way counts as inactive or inconclusive. Unless noted, % is scaled to controls: 0 for no effect and ±100 for the full control effect.

SMILES	DT40 TDP1 no CPT	HT1080 IDH1KD tx	HT1080-NT tox	TDP1 cell CPT	IL1B secr inh
Cc1cccc(Cn2c(CNS(=O)(=O)c3ccc4c(c3)CCCC4)nc3cccnc32)c1	16.4µM*	x	x	u	x
CCn1nc(C(=O)NNC(=O)CCOc2cc(C)ccc2C)c2ccccc2c1=O	u	-7.2%	1.6%	-18.3%	-4.9
CCCCn1c(N)c(N(CCOC)C(=O)C2CCN(c3ncnc4sc(C)c(C)c34)CC2)c(=O)[nH]c1=O	u	4.9%	0.6%	5.2%	3.6
COc1ccccc1Nc1ncc(C(=O)N2CCC(C(N)=O)CC2)c2ccccc12	7.0%	0.6%	-6.2%	-1.0%	0.0
Cc1cccc(-c2nn(-c3ccccc3)cc2C(=O)N(C)CC(=O)Nc2ccc(N3CCOCC3)cc2)c1	-28.6%	1.7%	-1.9%	-22.6%	6.6
Cc1cccc(-c2nc(CN3CCCC(C(=O)N4CCN(c5cc(Cl)ccc5C)CC4)C3)c(C)o2)c1 (configuration not stated)	20.6µM*	x	x	16.4µM*	x
CC(Sc1ccc(Cl)cc1)C(=O)NCC(c1ccco1)N1CCCCC1 (configuration not stated)	u	6.6%	-1.0%	u	-16.3
COc1ccc(NC(=O)CN2C(=O)/C(=C3\SC(=S)N(C4CCS(=O)(=O)C4)C3=O)c3ccccc32)cc1 (configuration not stated)	18.4µM*	u	1.4%	9.2µM*	u
Nc1cc(C(=O)OCC(=O)NNC(=O)c2ccccc2)ccc1Cl	-0.9%	26.7%	1.3%	10.7%	-3.3
CC(C)N(Cc1ccccc1)C(=O)COC(=O)c1ccc(S(=O)(=O)N2CCOCC2)cc1	-14.2%	10.3%	15.4%	0.4%	3.8
Cc1ccc(Cc2c(C3CCCCC3)nc3ccc(C)cn23)cc1	18.4µM*	u	u	18.4µM*	-52.4*
CCN(CC)CCNC(=O)c1ccc(NC(=O)c2cccc(S(=O)(=O)N3CCc4ccccc43)c2)cc1	u	u	u	u	-84.6*
COCc1nnc(NC(=O)C2CC(=O)N(C3CCCC3)C2)s1 (configuration not stated)	-1.9%	3.7%	4.3%	20.7%	0.1
COc1ccc(-c2nnc(NC(=O)c3ccc(S(=O)(=O)N4COCC4(C)C)cc3)o2)cc1	3.66µM*	8.2µM*	u	3.66µM*	24.5
CCn1c2ccccc2c2nc3cc(C(=O)O)ccc3nc21	-26.3%	u	u	12.1%	-55.6*
COc1ccc(Cn2c(=O)cc(N)n(-c3ccccc3C)c2=O)cc1	u	16.4µM*	20.6µM*	u	x
Cc1cccc(-c2cc(C(=O)N/N=C/c3cccnc3)c3ccccc3n2)c1	u	-22.2%	-11.0%	u	-20.3
COc1ccccc1C(CNC(=O)CSc1ccc2ccccc2c1)N(C)C (configuration not stated)	u	-21.9%	0.8%	u	i
COc1ccccc1NC(=O)[C@@H]1CCCN1S(=O)(=O)c1ccc(Cl)cc1	u	8.9%	4.4%	u	-6.6
CS(=O)(=O)N(CC(=O)N/N=C/c1cc([N+](=O)[O-])ccc1Cl)c1ccccc1	18.4µM*	1.7%	-1.2%	u	-6.1
CCc1ccc(CN(C)CC(=O)Nc2ccc3c(c2)CCC3)cc1	u	-0.4%	-5.2%	u	18.6
O=C(CCCCCn1c(=S)[nH]c2ccc(N3CCOCC3)cc2c1=O)NCc1cccc(Cl)c1	-24.2%	-10.0%	2.7%	-21.1%	44.8
Cc1ccc(-c2csc3nc(C)n(-n4c(C)ccc4C)c(=O)c23)o1	20.6µM*	-0.4%	3.3%	20.6µM*	1.5
Cc1cccc(OC2CCN(Cc3c(C(=O)N4CCCC4)nc4ccccn34)CC2)c1	u	-11.5%	-6.5%	u	3.2
[N-]=[N+]=NC[C@H](Cc1ccccc1)N1CCN(Cc2ccccc2)CCC1=O	-16.8%	-12.1%	-1.8%	-13.8%	3.6

Screens deposited in PubChem by National Center for Advancing Translational Sciences (NCATS).
